Source: PubChem (National Center for Advancing Translational Sciences (NCATS))
Only some compounds are listed: those with a hit (about 7.9% of all), similar ones and a draw of the others.
LASV entry inh = blocks Lassa virus binding to or entry into cells. Lassa virus pseudotype entry inhibition, cell reporter. Potency, µM (doses to about 37.9 µM), hits mostly inhibitors. actives 1.2% (n = 300,000). AID 540256; calls by dose curve; tested in HEK293 cells; further: nearly all actives have a fitted effect of over 50% in size
FMDV antiviral = blocks foot and mouth disease virus; FMDV antiviral cell-based qHTS; Potency, µM (top dose mostly 57.9 µM), hits mostly inhibitors; actives 1.2% (n = 410,000); AID 1159524; calls by dose curve; tested in HEK293T cells; further: read-out not given here; nearly all actives have a fitted effect of over 45% in size
HCV inhibitor = blocks hepatitis C virus. Huh7.5.1 HCVcc-Cre infection, luciferase reporter, 44 h. Potency, µM (highest dose often 41.8 µM), usual class: inhibitors. actives 3.4% (n = 340,000). AID 651820; active means well fitted inhibition curve with a large enough effect; inconclusive means small, poorly fitted or top-dose-only effect, or another doubt; inactive means no such curve, though single readings can be large or run the other way
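HCVcc-Cre virus at an moi near 0.5 was added right after compound to cells cultured 4 h from seeding (1,000 cells/well). Luciferase activity was determined 44 h later, 15 min after substrate addition at RT.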
HCMV antiviral = human cytomegalovirus inhibition; HFF cells, HCMV-luciferase reporter, 72 h; active compounds read low; activity change, negative = inhibition, % at 57.5 µM; actives 4.5% (n = 410,000); AID 1259415; in the data active means activity change below about -60%; inconclusive means no clear call, values can overlap the other calls; inactive means above about -39%
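Steps: HFFs plated, 16 h 37C; compounds added; HCMV-luciferase added to MOI 1 PFU/cell; 72 h 37C; OneGlo reagent, 5 min room temperature; luminescence read, normalized to controls.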
Marburg entry inh = inhibitors of Marburg virus binding or cell entry; Marburg virus pseudotyped entry inhibition, cell reporter; Potency, µM (top dose mostly 37.8 µM), most hits filed as inhibitors; actives 1.8% (n = 300,000); calls by dose curve; tested in HEK293 cells
Of the large screens only hits and unclear results are named; the others gave an inactive call.

O=C(NCc1ccccc1Cl)c1ccc(S(=O)(=O)Nc2cccc(C(F)(F)F)c2)cc1	LASV entry inh inconclusive, HCMV antiviral -66, Marburg entry inh inconclusive
COc1cccc(NC(=O)CSc2nc(O)c(C)c(=O)n2-c2ccc(C)cc2)c1	HCV inhibitor inconclusive
CSc1nc2nccc(/C=C\c3ccccc3)n2n1	FMDV antiviral inconclusive, HCV inhibitor inconclusive, HCMV antiviral -106
CCOC(=O)N1CCC(N2Cc3cccc(C(=O)Nc4ccc(CC)cc4)c3C2=O)CC1	Marburg entry inh inconclusive
Cc1cc(NC(=O)Cc2ccsc2)ccc1Br	HCV inhibitor inconclusive (no result: LASV entry inh, Marburg entry inh)
COc1ccc(/C=N/Nc2cc(OC)ncn2)cc1	LASV entry inh 10µM, Marburg entry inh inconclusive
c1ccc(CN2CCN(c3nc(-c4ccccn4)nc4ccccc34)CC2)cc1	HCMV antiviral -99
O=C(NCC1CCCO1)c1cccc(S(=O)(=O)N2CCCCC2)c1 (configuration not stated)	Marburg entry inh inconclusive
C=C(C)COc1ccc(-c2[nH]ncc2Oc2ccccc2OCC)c(O)c1	LASV entry inh inconclusive, HCV inhibitor inconclusive, Marburg entry inh inconclusive
COC(=O)[C@H](C)NC(=O)Nc1cccc(C(F)(F)F)c1	none
Cc1noc(C)c1C(=O)N1CCC2(CCN(Cc3nccs3)CC2)CC1	none (no result: LASV entry inh, HCV inhibitor, HCMV antiviral, Marburg entry inh)
O=C(NNC(=O)c1cccs1)c1ccccc1	none (no result: LASV entry inh, Marburg entry inh)
Cc1cc(NC(=O)c2cc(-c3ccco3)on2)nn1Cc1ccc(Cl)cc1	LASV entry inh inconclusive, HCV inhibitor inconclusive, HCMV antiviral inconclusive
COC(=O)c1ccc(Nc2nc(N3CCOCC3)nc(N3CCOCC3)n2)cc1	LASV entry inh inconclusive, HCV inhibitor inconclusive, Marburg entry inh 2µM
Cc1cc(C(=O)CCl)c(C)n1-c1c(C)n(C)n(-c2ccccc2)c1=O	LASV entry inh inconclusive, FMDV antiviral 28µM, HCV inhibitor 8.9µM, Marburg entry inh inconclusive
O=C(c1ccccc1)c1nc[nH]c1C(=O)Nc1ccccc1	LASV entry inh inconclusive, HCMV antiviral -65.2
CC(=O)c1ccc(C(=O)NCC2Cc3cccc(-c4ncccn4)c3O2)cc1 (configuration not stated)	none (no result: LASV entry inh, HCV inhibitor, HCMV antiviral, Marburg entry inh)
CCOC(=O)c1ccc(N2C(=O)c3n[nH]c(-c4cccs4)c3C2c2cccc(O)c2)cc1 (configuration not stated)	LASV entry inh inconclusive, FMDV antiviral 35µM, Marburg entry inh inconclusive (no result: HCV inhibitor)
COCc1c(C(=O)N2CC3CCC2C3)cnn1-c1nccc(-c2ccccc2OC)n1 (configuration not stated)	none (no result: LASV entry inh, HCV inhibitor, HCMV antiviral, Marburg entry inh)
CCN1CCN(CC(=O)n2c3c(c4ccccc42)CC(C)CC3)CC1 (configuration not stated)	HCV inhibitor 3.2µM, Marburg entry inh inconclusive
O=C1N(Cc2cccnc2)C[C@@H]2C[C@@H](c3cccc(Oc4ccccc4)c3)N3CCC[C@@]123	FMDV antiviral inconclusive, HCMV antiviral -67 (no result: LASV entry inh, Marburg entry inh)
Cc1ccc(S(=O)(=O)Nc2ccc(NC(=O)Nc3cccc(C(F)(F)F)c3)cc2)cc1	LASV entry inh inconclusive, FMDV antiviral inconclusive, HCV inhibitor inconclusive, HCMV antiviral -62, Marburg entry inh inconclusive
NS(=O)(=O)c1cccc(NC(=O)c2cc(=O)c3ccccc3o2)c1	none
O=[N+]([O-])c1ccc(O)c(-c2cc(C(F)(F)F)nc(-c3ccccc3)n2)c1	FMDV antiviral inconclusive, HCV inhibitor 1.4µM, HCMV antiviral -101 (no result: LASV entry inh)
COc1ccccc1N1CCN(C(=O)c2cn(C)c3ccc(S(=O)(=O)N(C)C4CCCCC4)cc3c2=O)CC1	none (no result: HCV inhibitor)
Cc1cccc(NC(=O)Cn2nnc(C(=O)Nc3ccccc3Br)c2N)c1C	none (no result: HCV inhibitor, Marburg entry inh)
COc1cccc(-c2oc3ccc(C)cc3c(=O)c2O)c1	LASV entry inh inconclusive, Marburg entry inh inconclusive (no result: HCV inhibitor)
C[C@H](NC(=O)c1[nH]cnc1C(=O)Nc1ccon1)c1ccccc1	HCV inhibitor 1.41µM (no result: LASV entry inh, Marburg entry inh)
COc1ccc(N2CCN(CCCNS(=O)(=O)c3c(C)noc3/C=C/N(C)C)CC2)cc1	HCV inhibitor 7.9µM (no result: LASV entry inh, FMDV antiviral, HCMV antiviral)
COc1ccc(-c2noc(-c3ccc(N4CCN(C)CC4)c([N+](=O)[O-])c3)n2)cc1OC	HCMV antiviral -105 (no result: HCV inhibitor)
COc1ccc(S(=O)(=O)N(CCCN2CCCC2=O)Cc2cc3cc(C)c(C)cc3[nH]c2=O)cc1	none
COc1ccc(-c2cn[nH]c2-c2ccc(OCC(=O)NN)cc2O)cc1OC	LASV entry inh inconclusive
